PLK1 PBD inh: inhibitors of human PLK1 polo-box domain binding; P53350; Plk1 PBD binding of FITC phosphopeptide, fluorescence polarization; Potency, µM, without a hit: max response, negative = inhibition, hits mostly inhibitors; actives 2.8% (n = 360,000); AID 720504; also: series mostly up to about 57 µM; % is scaled to controls: 0 for no effect and ±100 for the full control effect; nearly all actives have a fitted effect of over 65% in size
Tb PFK block: blocks T. brucei phosphofructokinase; actives 0.17% (n = 330,000); O15648; T. brucei PFK, ADP-Glo luminescence; Potency, µM (doses to about 57.5 µM), without a hit: at the top dose activity, negative = inhibition, actives largely listed as inhibitors;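 also: 0% = uninhibited 1x PFK enzyme wells and -100% = no-enzyme wells; nearly all actives have a fitted effect of over 60% in size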
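In TEA buffer at pH 8.0 with 5 mM MgCl2, enzyme (1.25 nM) converted F6P (0.5 mM) and ATP (0.1 mM) for 45 min at room temperature. ADP product was read by luciferase luminescence.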
VDR inhibitor: blocks the human vitamin D receptor; P11473; VDR-SRC2-3 peptide fluorescence polarization, 2 h; Potency, µM, without a hit: max response, negative = inhibition, usual class: inhibitors; actives 0.93% (n = 400,000); AID 504847; also: % is scaled to controls: 0 for no effect and ±100 for the full control effect
Target sequence (P11473 whole entry, looked up): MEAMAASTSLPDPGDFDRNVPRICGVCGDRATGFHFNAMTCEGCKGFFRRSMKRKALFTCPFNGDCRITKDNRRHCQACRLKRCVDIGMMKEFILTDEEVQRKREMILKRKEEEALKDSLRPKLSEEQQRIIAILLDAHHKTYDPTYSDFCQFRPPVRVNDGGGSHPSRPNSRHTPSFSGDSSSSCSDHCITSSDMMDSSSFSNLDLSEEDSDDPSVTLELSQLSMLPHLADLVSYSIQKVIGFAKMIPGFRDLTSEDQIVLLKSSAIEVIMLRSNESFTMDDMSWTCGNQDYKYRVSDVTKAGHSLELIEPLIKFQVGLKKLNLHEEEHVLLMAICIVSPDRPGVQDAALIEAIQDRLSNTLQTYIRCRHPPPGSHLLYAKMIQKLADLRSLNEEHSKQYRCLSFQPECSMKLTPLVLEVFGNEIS
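After 23 nl compound addition and a short centrifugation, plates sat for 2 hours at ambient temperature; polarization of fluorescence then indicated loss of VDR binding to peptide SRC2-3.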
BRCA1 expr up: BRCA1 expression activation; MCF7-BRCA1-FFLuc reporter, luminescence, 48 h; response scale: scaled: vehicle 0%, 10 µM genistein 100%; Potency, µM (series often up to 46.1 µM), without a hit: at the top dose activation, actives largely listed as activators; actives 1.1% (n = 380,000); AID 624202; also: nearly all actives have a fitted effect of over 80% in size
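MCF7-BRCA1-FFLuc cells, 2000/well in phenol-red-free MEM, attached 2 h then treated 48 h at 37 C. Luciferase luminescence read 15 min after reagent; normalized to genistein maximum activation (10microM) and DMSO, concentration-response fitted.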
The depositor's hits bear a star; ? = inconclusive; nt = no result given. Hits are enriched below; roughly 3.9% of the tested compounds scored in any of these assays. Calls follow the shape of the dose curve; as a rule, active = well fitted curve in the direction sought with a large enough effect; inconclusive = small, poorly fitted or top-dose-only effect, or another doubt; inactive = no such curve, though single readings can be large; an effect the other way counts as inactive or inconclusive. Potency is read from the fitted curve at half-maximal effect.

SMILES	PLK1 PBD inh	Tb PFK block	VDR inhibitor	BRCA1 expr up
CCN1C(=O)/C(=C/c2ccc(OCc3ccc(C(=O)O)cc3)c(Cl)c2)NC1=S	?	-1%	?	5%
COc1ccc(NC(=O)/C(C#N)=C\c2ccc(OCc3ccc(C(=O)O)cc3)c(OC)c2)cc1	?	2%	-7%	67%
COc1cccc(CNC(=O)C2=C(C)C(=O)OC23CCN(C(C)=O)CC3)c1OC	nt	nt	-3%	nt
O/N=C(/C[n+]1cccc(Br)c1)c1ccc2ccccc2c1	nt	nt	nt	-4%
COc1cccc(NC(=O)CN(C)CC(=O)Nc2ccc3c(c2)OCO3)c1	-1%	3%	-8%	-11%
COc1cccc(NC(=O)c2ccccc2-c2ccccc2C(=O)O)c1	-1%	-2%	11%	2%
COc1ccccc1/C=C/C(=O)c1ccccc1	-12%	-5%	79µM*	3%
c1csc(CNc2nc(-c3ccoc3)nc3ccccc23)c1	nt	nt	22µM*	nt
COc1ccc(C(=O)N2CCN(c3ccccc3OC)CC2)cc1	-12%	-3%	-8%	13%
CSc1ccccc1OCc1cc(C(=O)N(C)Cc2cnccn2)no1	0%	-2%	-4%	?
COc1ccc(NC(=O)c2ccc(NC(=O)c3cccnc3)cc2)cc1	2%	nt	nt	-1%
Nc1ccc2oc(=O)c3ccccc3c2c1	-11%	12%	-8%	11µM*
c1ccc(-c2cn3nc(-c4ccccc4)c(-c4ccccc4)nc3n2)cc1	27µM*	1%	5%	0%
O=C(Nc1ccc(Br)cc1)N1CCCCCCC1	-18%	-2%	8%	55%
Cn1c2c(c(=O)n(C)c1=O)C(c1cccc(O)c1)CC(=O)N2 (centres undefined)	nt	nt	-15%	7%
COC(=O)c1ccc2nc(-c3ccc(C)cc3)c(Cc3ccc(C)cc3)n2c1	1%	nt	nt	7%
CCN(CC)Cc1c(O)ccc2cc(-c3nc4ccccc4n3C)c(=O)oc12	-3%	-4%	1%	11µM*
C=CCOc1cccc(NC(=O)c2ccccc2SC)c1	27µM*	-1%	-19%	12%
Cc1cccc(C2=NOC(=O)/C2=C\c2ccccc2F)c1	-20%	-2%	-13%	9%
O=C(Nc1cc(OC(=O)C(F)(F)F)c2nonc2c1OC(=O)C(F)(F)F)C(F)(F)F	nt	nt	?	-70%
CC(=O)C1(C)C(=O)N(c2ccc(C)cc2)C(=O)N1c1ccc(C)cc1 (centres undefined)	3%	nt	-12%	2%
Cc1c(/C=C/c2ccnc3ccccc23)ccc(N(C)C)c1C	nt	nt	nt	-4%
CCc1ccc(NC(=O)Cn2nc(C)n3cccc3c2=O)cc1	1%	14%	6%	-2%
Cc1csc(NC(=O)CSc2nnc(-c3ccoc3C)o2)n1	0%	-3%	17%	10µM*
CCOc1ccc(C(=O)NC(=S)Nc2ccc(N3CCCCC3)cc2)cc1[N+](=O)[O-]	6µM*	0%	?	-39%
SMILES	PLK1 PBD inh	Tb PFK block	VDR inhibitor	BRCA1 expr up
CCN(C(=O)Cn1c(=O)oc2ccccc21)c1cccc(C)c1	27µM*	14%	-27%	-30%
CCOc1cccc(C(=O)NC(=S)Nc2ccccc2)c1	-4%	11%	-10%	11µM*
CCOC(=O)C(Cc1ccc(NC(=O)/C(=C/c2ccccc2)NC(=O)c2ccccc2)cc1)N1C(=O)c2ccccc2C1=O (centres undefined)	-1%	-5%	1%	0%
O=C(N/N=C1/CC2C=CCC12)c1cccs1 (centres undefined)	0%	-3%	17%	?
Cc1ccc2c(c1C)-c1c(ccc(C)c1C)C(=O)C2=O	19µM*	nt	?	-97%
O=C(CN1C(=O)S/C(=C\c2ccc(Cl)cc2)C1=O)NC1C=CS(=O)(=O)C1 (centres undefined)	19µM*	-1%	?	-6%
Cc1cccc(CNC(=O)C2CCN(S(=O)(=O)c3cccc4nonc34)CC2)c1	nt	nt	9%	nt
C[C@H](CO)N1C[C@H](C)[C@H](CN(C)S(=O)(=O)c2ccccc2F)OCc2cnnn2CCCC1=O	2%	nt	nt	12%
c1ccc(CNc2ncnc3ccc(-c4ccc5c(c4)OCO5)cc23)cc1	nt	nt	-21%	nt
Fc1cccc(Cl)c1Cn1nnc(-c2ccc3c(c2)OCO3)n1	-5%	-2%	-1%	8.9µM*
COc1ccc([N+](=O)[O-])cc1NC(=S)NC(=O)C(C)(C)C	?	-1%	18%	9%
O=C(CCNC(=O)c1ccc(Cl)cc1)NCCC1=CCCCC1	-5%	-3%	5%	7.9µM*
Cc1ccc2cc(NC(=O)c3ccccc3C)ccc2n1	-1%	-2%	3%	7.1µM*
COc1ccc(-c2c3c([nH]c(=S)c2C#N)CCC3)cc1	7.5µM*	?	?	-19%
Cc1cccc(Nc2ccc([N+](=O)[O-])cn2)c1	1%	-1%	-13%	11µM*
CC(=O)c1cnc2c(-c3ccc(Cl)cc3)cnn2c1C	30µM*	2%	-7%	3.5µM*
COc1ccccc1NC(=S)NNC(=S)Nc1ccc(OC(F)F)cc1	24µM*	0%	?	62%
CCOC(=O)C1C(c2ccc3c(c2)OCO3)NC(=O)NC1(O)C(F)(F)F (centres undefined)	3µM*	-1%	?	5%
Cc1ccc(Oc2ccc(NC(=O)c3ccco3)cc2)cc1	-9%	1%	-4%	11µM*
CCN(CCS(=O)(=O)c1ccc(Cl)cc1)C(=O)Nc1ccccc1	-13%	-1%	-1%	-4%
Cc1ccc(S(=O)(=O)NC(=O)C2(C)CCN2C(=O)c2cccc(F)c2)nc1 (centres undefined)	-9%	nt	nt	19%
Cc1cccc(OCC2=NS(=O)(=O)c3ccccc3N2)c1	-9%	2%	-3%	11µM*
COc1ccc2c(c1)OC/C(=C/c1cccs1)C2=O	-6%	0%	-27%	?
O=S(=O)(CCN1CCN(C(c2ccccc2)c2ccccc2)CC1)C(F)(F)F	15µM*	1%	?	1%
CCOC(=O)c1ccc(NC(=O)c2cn3c4c(ccc(Cl)c4c2=O)OC(C)C3)cc1 (centres undefined)	nt	nt	15%	nt
SMILES	PLK1 PBD inh	Tb PFK block	VDR inhibitor	BRCA1 expr up
O=C(NCCc1nc2ccccc2n1Cc1ccccc1)c1ccco1	nt	nt	23%	nt
O=c1c(-c2ccc(Cl)cc2)coc2c(CN3CCOCC3)c(O)ccc12	19µM*	2%	-3%	49%
Cc1cc(=O)n(Cc2ccccc2)c2ccccc12	21µM*	-6%	-10%	-6%
CC(C)C[C@@H](CC(=O)N[C@@H](CCC(=O)O)CC(=O)O)NC(=O)[C@@H]1CNCC[C@H]1NC(=O)C[C@@H](NC(=O)C[C@H](CO)NC(=O)[C@@H]1CNCC[C@H]1N)C(C)C	nt	nt	-3%	nt
Cc1ccc(C2CC2c2n[nH]c(=S)n2-c2cccc(C)c2)cc1 (centres undefined)	24µM*	-7%	-14%	-26%
Cc1ccc(-c2nnn(CC(=O)N(CCO)C(C(=O)NC3CCCCC3)c3ccncc3)n2)o1 (centres undefined)	34µM*	2%	-17%	10%
Cc1[nH]ncc1N=Cc1ccc([N+](=O)[O-])cc1	21µM*	-1%	-14%	-2%
CCCCCCCOc1ccc(C2(C)NC(=O)NC2=O)cc1 (centres undefined)	-7%	-5%	-3%	3%

Screens (PubChem)
